Laboratory results taken from PubChem BioAssay (NCI).
This is part of a sample that, as a whole, favours compounds with a hit. Of some 83,000 tested, about 20% had one in any assay.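 Single-concentration screen, 48 h exposure, 96-well plates. Endpoint: percent growth. Below 10 = active.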 Values without a mark were called inactive. The source made the active and inactive calls.

test system: HL-60(TB) leukemia; experiment: NCI-60 one-dose screen, 48 h (100 = growth as untreated, 0 = no growth, -100 = all killed); details: 10 µM unless noted

Structure (SMILES)	growth
Cc1ccccc1NC(=O)NC(CC(N)=O)c1ccc2c(c1)nc(-c1cccc(Oc3ccc(C(C)(C)C)cc3)c1)n2CCCN1CCCCC1C (stereo not given)	-3.28% (active)
Cn1cnc2nc[nH]c2c1=S	108%
NC(=NCCCOc1ccc(Cl)cc1)Nc1ccc(Cl)cc1	95.3%
COc1cc(-c2nc(NC(C)=O)sc2-c2ccnc(NCCNS(=O)(=O)c3ccccc3)n2)ccc1Cl	-22.3% (active)
O=C(Cc1ccc(/C=C/C(=O)c2ncc[nH]2)cc1)Nc1cc(F)c(F)c(F)c1	7.25% (active)
Clc1cccc(-c2nc(-c3cccs3)no2)c1	98.4%
COc1cc2c(c(Br)c1N)-c1cc(Br)c(N)cc1C2=O	88.9%
Cc1ccc(-c2cc(-c3nnc(SCC(=O)c4ccccc4)o3)c3ccccc3n2)cc1	103%
CCOC(=O)n1cc(-c2nonc2-c2cn(C)c3ncccc23)c2cc(F)ccc21	92.8%
Cc1cc(N=O)cc(C(C)(C)C)c1O	99.6%
